Reference: the supplement of paper PMC9492666

What was measured:
[1] = system: HCC1937; assay: relative cell viability, compound + erastin, vs DMSO (fraction of DMSO control); higher = less growth inhibition; settings: 72 h
[2] = system: MDA-MB-231; assay: as above; settings: 72 h
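Also: viability read by CCK-8 kit in 96-well plates, part of a combination screen pairing lipid-metabolism-targeting compounds with erastin.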

Compound | relative cell viability [1] | relative cell viability [2]
COc1cccc(-n2c(=O)[nH]c3cc(Cl)n(-c4ccc(-c5cccc(OC)c5O)cc4)c3c2=O)c1 + CCOc1ccccc1-n1c(C(C)N2CCN(C(=O)COc3ccc(Cl)cc3)CC2)nc2ccccc2c1=O [erastin] | 0.66 | 0.852
COC(=O)c1cc(Cl)c(O)c(S(=O)(=O)Nc2cc(-c3ccccc3)c(F)cc2F)c1 + CCOc1ccccc1-n1c(C(C)N2CCN(C(=O)COc3ccc(Cl)cc3)CC2)nc2ccccc2c1=O [erastin] | 0.728 | 0.806
CCCCCCCCCCC#CC#CCCCCCCCCC(=O)O [10,12-Tricosadiynoic acid] + CCOc1ccccc1-n1c(C(C)N2CCN(C(=O)COc3ccc(Cl)cc3)CC2)nc2ccccc2c1=O [erastin] | 0.648 | 0.627
O=C1c2cc(CO)cc(O)c2C(=O)c2c(O[C@@H]3O[C@H](CO)[C@@H](O)[C@H](O)[C@H]3O)cccc21 [Aloe-emodin-8-O-beta-D-glucopyranoside] + CCOc1ccccc1-n1c(C(C)N2CCN(C(=O)COc3ccc(Cl)cc3)CC2)nc2ccccc2c1=O [erastin] | 0.493 | 0.704
NC(CO)C(=O)O (racemic) [DL-Serine] + CCOc1ccccc1-n1c(C(C)N2CCN(C(=O)COc3ccc(Cl)cc3)CC2)nc2ccccc2c1=O [erastin] | 0.667 | 0.62
CN1CCN(C(=O)C2C(C(=O)O)[C@H]3CC[C@@H]2O3)CC1 (some centres undefined) + CCOc1ccccc1-n1c(C(C)N2CCN(C(=O)COc3ccc(Cl)cc3)CC2)nc2ccccc2c1=O [erastin] | 0.278 | 0.394
N=C(N)NCCC(=O)O [3-Guanidinopropionic Acid] + CCOc1ccccc1-n1c(C(C)N2CCN(C(=O)COc3ccc(Cl)cc3)CC2)nc2ccccc2c1=O [erastin] | 0.714 | 0.852
Nn1nnc2ccccc21 [1-Aminobenzotriazole] + CCOc1ccccc1-n1c(C(C)N2CCN(C(=O)COc3ccc(Cl)cc3)CC2)nc2ccccc2c1=O [erastin] | 0.76 | 0.73
CC(C)CCC[C@@H](C)[C@H]1CC[C@H]2[C@@H]3CC=C4C[C@@H](O)CC[C@]4(C)[C@H]3CC[C@]12C [Cholesterol] + CCOc1ccccc1-n1c(C(C)N2CCN(C(=O)COc3ccc(Cl)cc3)CC2)nc2ccccc2c1=O [erastin] | 0.901 | 0.953
Cc1c2c(=O)n(-c3ccccc3Cl)[nH]c2cc(=O)n1Cc1ccccn1 + CCOc1ccccc1-n1c(C(C)N2CCN(C(=O)COc3ccc(Cl)cc3)CC2)nc2ccccc2c1=O [erastin] | 0.72 | 0.784
O=c1c(-c2ccc(O)cc2)coc2cc(O)ccc12 [Daidzein] + CCOc1ccccc1-n1c(C(C)N2CCN(C(=O)COc3ccc(Cl)cc3)CC2)nc2ccccc2c1=O [erastin] | 0.827 | 0.619
CN1CC(O)C2=C/C(=N/NC(N)=O)C(=O)C=C21 (centres undefined) [Carbazochrome] + CCOc1ccccc1-n1c(C(C)N2CCN(C(=O)COc3ccc(Cl)cc3)CC2)nc2ccccc2c1=O [erastin] | 0.484 | 0.682
